Screening data: PubChem, National Center for Advancing Translational Sciences (NCATS)
Apoferritin bind – qHTS Assay for Identification of Novel General Anesthetics; Ferritin light chain (Equus caballus), P02791; apoferritin/1-aminoanthracene competitive binding, fluorescence; Potency, µM (top dose mostly 77.5 µM), for the others: at the top dose activity change, negative = displacement, most hits filed as inhibitors; 350,000 tested, 0.074% active; AID 485281, 2010; note: % is set by controls: 0 for no effect and ±100 for the full control effect; nearly all actives have a fitted effect of over 20% in size
Target sequence (P02791 2-175 limits assumed): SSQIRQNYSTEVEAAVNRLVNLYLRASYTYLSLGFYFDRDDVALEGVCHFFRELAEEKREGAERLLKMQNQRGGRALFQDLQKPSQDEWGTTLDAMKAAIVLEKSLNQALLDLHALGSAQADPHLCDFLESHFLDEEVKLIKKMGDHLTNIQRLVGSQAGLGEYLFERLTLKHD
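Probe: 1-aminoanthracene (50% saturated, PBS). Protein: horse-spleen apoferritin, 10 uM. Incubation: 10 min, room temperature. Detection: 380 nm excitation, 535 nm emission. Analysis: normalized response, four-parameter Hill.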
TGFb inhibitor – qHTS for Inhibitors of TGF-b; AID 588855, 2011; HepG2 CAGA-GFP TGF-b/SMAD3 reporter, GFP fluorescence, 18 h; TGF-beta stimulated, 500 pg/mL final; 410,000 tested, 1.2% active; Potency, µM (series often up to 46.1 µM), without a hit: at the top dose activity, negative = inhibition, hits mostly inhibitors; note: % is set by controls: 0 for no effect and ±100 for the full control effect; nearly all actives have a fitted effect of over 65% in size
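Inhibition was scored as loss of TGF-beta-induced (500 pg/mL final, 18 hours, 37 degrees C) GFP in HEPG2 cells carrying a CAGA-GFP reporter, in DMEM with 1% FBS. Well GFP was summed per cell; Activity was normalised to unstimulated and stimulated DMSO wells, then concentration-response fitting.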
HepG2 viability – qHTS for Inhibitors of TGF-b: Cytotox Counterscreen; HepG2 CAGA-GFP viability, ATP luminescence, 18 h; Potency, µM (series often up to 46.1 µM), for inactives: at the top dose activity change, negative = cytotoxicity, usual class: cytotoxic; 410,000 tested, 0.76% active; AID 588856, 2011
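HepG2 CAGA-GFP cells (1000/well, DMEM with 1% FBS) received compound, then TGF-beta at 500 pg/mL final, and were incubated 18 hours at 37 degrees C. Viability was read by CellTiter-Glo luminescence. Media-only wells were set as complete cell-killing and DMSO as no toxicity.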
ATXN viability – Viability Counterscreen for Primary qHTS for Inhibitors of ATXN expression; AID 651635, 2014; 400,000 tested, 0.49% active; Potency, µM (doses to about 56.7 µM), actives largely listed as cytotoxic; S2 cells (HEK-293 line with an ATXN2-luciferase reporter) viability, CellTiter-Fluor protease fluorescence, 24 h; note: nearly all actives have a fitted effect of over 40% in size
ATXN2 expr inh – Primary qHTS for Inhibitors of ATXN expression; HEK-293 ATXN2-luciferase reporter, luminescence, 24 h; Potency, µM (doses to about 57 µM), for inactives: top-dose activity change, negative = inhibition, usual class: inhibitors; 360,000 tested, 0.72% active; AID 1745845, 2022; note: % is set by controls: 0 for no effect and ±100 for the full control effect; nearly all actives have a fitted effect of over 55% in size
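ATXN2-luciferase reporter cells (luciferase flanked by upstream and downstream ATXN2 gene portions) were treated 24 h at 37 °C with compounds at up to 57 uM. SteadyGlo luminescence gave expression; GF-AFC fluorescence gave viability.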
* = called active by the depositor; i = inactive; ? = inconclusive; nt = no result shown; ! = repeats disagree; [ ] = another dose, or the depositor's remark. Sampled rows, rich in hits. Any-hit rate of the full collection: about 2.4%. Calls come from the whole dose curve; as a rule, active = well fitted curve in the direction sought with a large enough effect; inconclusive = small, poorly fitted or top-dose-only effect, or another doubt; inactive = no such curve, though single readings can be large; an effect the other way counts as inactive or inconclusive. Potency is the fitted concentration of half-maximal effect.

SMILES	Apoferritin bind	TGFb inhibitor	HepG2 viability	ATXN viability	ATXN2 expr inh
CCOC(=O)c1nc(NCc2ccccc2F)c2ccccc2n1	-13%	-6%	14%	i	-21%[11.3 µM]
O=C1N[C@@H](c2ccccc2)COC(=O)[C@@H](Cc2ccc(F)cc2)C/C=C\C[C@H]1CC(=O)N(CCO)Cc1ccccc1	nt	?	-34%	?	?
O=C(Nc1c(Cl)cc2c(c1Cl)Cc1cc([N+](=O)[O-])ccc1-2)C(Cl)Cl	nt	7.1µM*	-56%	?	12%
Cc1ccc2nc(SCC3CCCCO3)[nH]c2c1 (stereo not drawn)	-21%	-3%	25%	i	11µM*
CC1(C)O[C@H]2[C@@H](O1)[C@@H](C(=O)Nc1ccccc1O)O[C@@H]1OC(C)(C)O[C@@H]12	-8%	-1%	-29%	i	13%
COc1ccc(/C=C/C(=O)NC(=S)NNC(=O)c2cnccn2)cc1	1%	-6%	8%	?	14µM*
O=[N+]([O-])c1ccccc1S(=O)(=O)NC1CCCCCCC1	?	-17%	-14%	i	-7%
COc1ccc2cc(-c3nc(-c4ccc(S(C)=O)cc4)[nH]c3-c3ccncc3)ccc2c1 (stereo not drawn)	nt	nt	nt	nt	-17%
COc1ccc(-c2ccc3c(n2)CCCN3C[C@H](O)CN2CCCc3nc(-c4ccc(Br)cc4)ccc32)cc1	-7%[15.3 µM]	nt	nt	nt	nt
COC1(OC)C=CC(=O)C=C1NC(=O)c1ccccc1OC(C)=O	nt	11µM*	-4%	14µM*	18µM*
O=C(Nc1nc(-c2ccccc2)ns1)c1ccncc1	8%	0%	1%	i	15%
C=CS(=O)(=O)N(Cc1ccccc1Br)[C@H](CO)CC(C)C	nt	?	-47%	32µM*	?
COc1cc2ncnc(N3CCN(C(=O)Nc4ccc(Oc5ccccc5)cc4)CC3)c2cc1OC	nt	10µM*	1%	nt	nt
COc1cccc(NS(=O)(=O)c2ccc3c(c2)[C@H]2C=CC[C@H]2[C@@H](c2ccccc2Cl)N3)c1	16%	11µM*	-50%	i	0%
CC(CC(C#N)(c1ccccc1)C(C)C)N(C)C (stereo not drawn)	nt	nt	nt	i	-6%
CC(C)c1ccc(S(=O)(=O)/N=C2/C=C(Sc3ncn[nH]3)C(=O)c3ccccc32)cc1	-15%	7.9µM*	10µM*	?	14µM*
CCCOc1cccc(-c2cc(C(=O)N/N=C/c3ccccn3)c3ccccc3n2)c1	?	?	-2%	?	7.1µM*
CCN=c1scc(-c2cccs2)n1/N=C/c1cc(OC)ccc1O	54%	13µM*	-43%	i	24%
O=C1CC(c2cccc(Cl)c2)c2cc3c(cc2N1)CCC3 (stereo not drawn)	-15%	10µM*	-53%	?	?
CSc1nnc(NC(=O)c2cc(=O)c3cc(C)cc(C)c3o2)s1	41%	1%	7%	25µM*	-11%
Cc1ccc(Cn2cnc3c(cnn3C(C)(C)C)c2=O)cc1F	nt	-15%	-74%	nt	nt
COc1ccc(C(CCNCc2ccc(N(C)C)cc2)C(C)C)cc1 (stereo not drawn)	-5%	?	10µM*	?	nt
Cc1cccc2sc(N(CCCN(C)C)C(=O)COc3ccc(Cl)cc3)nc12	-21%	-25%	22µM*	i	-38%
Nc1nc(-c2ccc(Br)cc2)cs1	-17%	-8%	-8%	i	40%
O=C(CCS(=O)(=O)c1nc(-c2cccs2)cc(C(F)(F)F)n1)Nc1ccc(Br)cc1	-16%	5.6µM*	10µM*	nt	nt
SMILES	Apoferritin bind	TGFb inhibitor	HepG2 viability	ATXN viability	ATXN2 expr inh
NC(c1ccccc1)c1csc(NC(=O)NCC2CCCCC2)n1 (stereo not drawn)	nt	-14%	-47%	?	-15%
N=c1sccn1CC(=O)Nc1cccc(S(=O)(=O)N2CCCCCC2)c1	-19%	-2%	1%	16µM*	nt
Cc1ccc(CNc2ncnc3ccc(-c4ccoc4C)cc23)o1	nt	16µM*	-54%	i	-28%
CCn1c2ccccc2c2cc(N)ccc21	?	7%	1%	?	-9%
O=Cc1ccc(I)cc1	nt	2%	11%	nt	nt
O=C(COc1ccc(Cl)cc1Cl)Nc1ccccn1	-13%	8%	-38%	i	2.8µM*
O=C1CCCC=C1[C@@H](O)C1CCCCC1	-1%[15.3 µM]	nt	nt	nt	nt
O=C(NC1=C(NC2CCS(=O)(=O)C2)C(=O)c2ccccc2C1=O)c1ccccc1 (stereo not drawn)	-17%	?	-117%	30µM*	?
C=C1C[C@@]2(O)O[C@@]3(C[C@H]2C(C)C)[C@H](C)CC[C@H]13	nt	nt	nt	nt	-3%
CCc1c2c(nc3ccc4c(c13)OCCO4)-c1nc3ccccc3c(=O)n1C2	0%	2%	-31%	nt	nt
CCOc1cc(CNc2ccc(O)cc2)cc(Cl)c1OCc1ccccc1	?	?	-95%	22µM*	32µM*
Cc1cccc(CN2C(=O)/C(=C\c3ccc(C(=O)NCCCN4CCN(C)CC4)cc3)Oc3ccccc32)c1	7%	nt	nt	nt	nt
O=C(CCl)Nc1cccc(S(=O)(=O)NC2=NCCCCC2)c1	nt	?	11µM*	nt	nt
Cc1cc(C)c2sc(N(Cc3cccnc3)C(=O)CCS(=O)(=O)c3ccccc3)nc2c1	-3%	2.5µM*	7.1µM*	nt	nt
O=C(NCC1Cc2cccc(-c3nccs3)c2O1)c1ccnc(Cl)c1 (stereo not drawn)	nt	nt	nt	i	nt
COc1ccc(C)cc1NC(C)C(=O)c1c[nH]c2ccccc12 (stereo not drawn)	nt	0%	-10%	nt	nt
C[C@@H]1[C@@H](Sc2ccccc2)CC(=O)O[C@@H]1c1ccc(-c2ccccc2)cc1	61%	?	11µM*	22µM*	18µM*
CCCC[C@H]1COCCS(=O)(=O)N1Cc1ccc(C)cc1	-18%	-26%	-29%	i	-18%
NC(c1ccccc1)c1csc(NC(=O)Nc2ccc(OC(F)(F)F)cc2)n1 (stereo not drawn)	nt	?	-112%	nt	-15%
CC(C)c1ccc(C(=O)NCCCN2CCN(CCCNC(=O)c3ccc(C(C)C)cc3)CC2)cc1	-4%	14µM*	18µM*	?	-14%
C=C[C@@H]1c2cc(C)ccc2N(S(=O)(=O)c2ccc(C)cc2)[C@H](c2ccc(C(=O)OC)cc2)C1(C#N)C#N	nt	7%	13%	nt	nt
Fc1ccccc1C1CC(c2ccco2)=Nc2ccccc2S1 (stereo not drawn)	?	18µM*	-132%	?	nt
COc1cc2c(NC3CCN(C(C)C)CC3)nc(N3CCCN(C)CC3)nc2cc1OCCOCCN(C)C	nt	14µM*	-32%	nt	nt
